Bioassay records: PubChem, The Scripps Research Institute Molecular Screening Center
Only some compounds are listed: those with a hit (about 4% of all), similar ones and a draw of the others.
Nox1 inh: inhibitors of human NADPH oxidase 1 (Nox1); HT29 cells, luminol chemiluminescence ROS; inhibition, % at 6.7 µM; 16,000 tested, 0.81% active
Target sequence (Q9Y5S8 whole entry, looked up): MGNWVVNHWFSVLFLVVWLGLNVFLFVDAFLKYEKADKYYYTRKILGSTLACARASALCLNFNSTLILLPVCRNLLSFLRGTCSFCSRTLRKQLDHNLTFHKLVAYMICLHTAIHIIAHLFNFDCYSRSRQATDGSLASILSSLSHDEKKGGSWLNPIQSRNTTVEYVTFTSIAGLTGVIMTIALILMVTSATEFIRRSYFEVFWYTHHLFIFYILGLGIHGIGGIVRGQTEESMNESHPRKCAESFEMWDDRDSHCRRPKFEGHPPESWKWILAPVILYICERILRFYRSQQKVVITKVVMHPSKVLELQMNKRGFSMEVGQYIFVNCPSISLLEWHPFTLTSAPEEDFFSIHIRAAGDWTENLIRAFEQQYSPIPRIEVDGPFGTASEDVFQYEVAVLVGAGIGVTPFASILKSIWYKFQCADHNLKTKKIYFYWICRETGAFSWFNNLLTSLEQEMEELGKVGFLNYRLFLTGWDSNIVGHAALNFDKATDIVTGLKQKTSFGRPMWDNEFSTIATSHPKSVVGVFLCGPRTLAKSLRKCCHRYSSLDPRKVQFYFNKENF
luminol inh ctr: counter-screen for Nox1 inhibitors: inhibitors of luminol chemiluminescence; HRP/luminol/H2O2 chemiluminescence counterscreen; inhibition, % at 6.7 µM; 16,000 tested, 0.4% active; AID 1823, 2009; further: reference of the scale not given here
KOR antag MB: antagonists of human kappa opioid receptor OPRK1, Maybridge library | Kappa-type opioid receptor (Homo sapiens), P41145 | OPRK1 cells, antagonist mode, fluorescence readout | inhibition, % at 9 µM | 16,000 tested, 0.4% active | AID 652031, 2013; in the data active means inhibition above about 50%
NOTCH agonist: agonists of NOTCH signaling; NOTCH signaling luciferase reporter cells, luminescence; activation, % at 2.5 µM; 15,000 tested, 0.4% active; in the data active means activation above about 2.2%
PME-1 Maybr inh: inhibitors of human PME-1 in Maybridge library; Protein phosphatase methylesterase 1 (Homo sapiens), Q9Y570; recombinant PME-1, FP-Rh probe fluorescence polarization; inhibition, % at 9 µM; 16,000 tested, 0.5% active; in the data active means inhibition above about 30%
S1P1 agonist: activates the human S1P1 receptor; Sphingosine 1-phosphate receptor 1 (Homo sapiens), P21453; S1P1 agonist cell-based reporter assay; activation, % at 4.5 µM; 16,000 tested, 1.5% active; AID 1044, 2008; in the data active means activation above about 80%
* hit, by the source's call; x = no result shown. Unless noted, no stated cut-off is given here; in the data, active means inhibition above about 75%; inactive means the rest.

SMILES | Nox1 inh | luminol inh ctr | KOR antag MB | NOTCH agonist | PME-1 Maybr inh | S1P1 agonist
O=C(O)/C=C/C(=O)Nc1ccc(N2CCCCCC2)c(NC(=O)/C=C/C(=O)O)c1 | 18 | 5 | 9 | 2.4* | -6 | -11
CCOC(=O)C1CCN(c2ccc(C(C)=O)cc2NC(=S)Nc2cc(Cl)ccc2Cl)CC1 | -27 | 2 | 1 | 5.9* | -4 | 6
Cc1onc(-c2c(F)cccc2Cl)c1C(=O)Oc1ccccc1 | -39 | 2 | 2 | 1 | 1 | 95*
O=C1CSCC(=O)N1c1csc(C(F)(F)F)c1-c1ccccc1 | -75 | 6 | 17 | 0 | 1 | 100*
COc1ccc(-c2noc(-c3ccccc3)n2)cc1OC1CCCC1 | 0 | 0 | 1 | 0 | -11 | 98*
CC(C)NC(=O)NC1CCCCNC1=O (centres undefined) | -23 | -1 | 21 | 0 | 2 | -11
Cc1ccc(SC#N)c(N)n1 | 100* | -9 | -6 | 0 | 3 | 2
O=C1C=CC(=O)N1CCc1ccccc1 | 100* | 6 | 12 | 0 | -2 | 6
CCOC(=O)c1cc(-c2cccc([N+](=O)[O-])c2)oc1C | -7 | 0 | 20 | -1 | 3 | 5
COC(=O)c1cc(NC(=O)/C=C/C(=O)O)ccc1N1CCOCC1 | 74 | 6 | 19 | 0 | 1 | 2
O=c1nc(-c2ccccc2)nc(-c2ccccc2)[nH]1 | 25 | -4 | 41 | 0 | 7 | 20
Cc1c(-c2ccnc(N)n2)nnn1-c1ccc(Cl)cc1Cl | -19 | -1 | -16 | 0 | 6 | 14
O=C(Nc1ccc(Cl)cc1Cl)c1cc([N+](=O)[O-])cc2c1-c1ccc([N+](=O)[O-])cc1C2=O | 101* | -2 | 53* | 0 | 1 | 22
COc1ccc(/C(C#N)=C/c2cnc(-c3ccccc3)[nH]2)cc1 | 0 | -4 | -14 | 0 | 50* | -5
O=C(COC(=O)c1cccc(I)c1)c1ccccc1 | -27 | 4 | -6 | -1 | -2 | -2
Cc1cc(Sc2nnc(C(F)(F)F)n2C)c([N+](=O)[O-])cc1[N+](=O)[O-] | 19 | -3 | -4 | 0 | 6 | -10
CCOC(=O)c1ccc(N2CC3CCCCN3C2c2cccc(OC)c2O)cc1 (centres undefined) | 3 | 53 | 60* | 0 | 3 | 8
Cc1c2c(=O)n(C)ncc2c(-c2ccccc2)n1-c1ccc([N+](=O)[O-])cc1 | -29 | 0 | 0 | 0 | 2 | 26
Cc1nn(C(=O)c2ccccc2)c(C)c1Oc1ccc(Cl)cc1 | -41 | -1 | -8 | 3.9* | 1 | 14
Oc1c(Cl)c2nc3ccccc3nc2c2ccccc12 | -18 | 6 | 22 | 0 | 21 | 8
COc1ccc(CCN2C(=O)CCC(C(=O)O)C2c2cc(OC)c(OC)c(OC)c2)cc1OC (centres undefined) | -48 | 3 | -8 | 0 | 1 | 116*
Cc1nc(-c2cc(C#N)c(NCc3ccccc3)nc2C)cs1 | -61 | 3 | -40 | 0 | 0 | 85*
COc1ccc(-n2nc(C(=O)Oc3ccc([N+](=O)[O-])cc3)c3ccccc3c2=O)cc1 | -12 | 1 | -6 | 0 | -2 | -3
O=c1oc2ccc([N+](=O)[O-])cc2cc1-n1cccc1 | -48 | 2 | 6 | -1 | -2 | -13
NC(=NC(=O)c1cccc(C(F)(F)F)c1)c1ccc(C(F)(F)F)cn1 | 41 | -1 | 58* | 0 | 0 | -11
SMILES | Nox1 inh | luminol inh ctr | KOR antag MB | NOTCH agonist | PME-1 Maybr inh | S1P1 agonist
CC(=NCc1ccc2c(c1)OCO2)c1ccccc1O | 5 | -8 | 16 | 2.4* | 6 | 5
Cc1noc(C)c1NC(=O)NCCN1CCN(Cc2ccccc2)CC1 | -39 | 0 | -7 | x | -1 | -5
O=c1c2c(-c3ccc([N+](=O)[O-])cc3)onc2n(-c2ccccc2)c(=O)n1-c1ccccc1 | 94* | 2 | -17 | -1 | 1 | 123*
CCNS(=O)(=O)c1cc(Cl)sc1Cl | 7 | -6 | 6 | 0 | 8 | -2
N/C(CSc1ccc(C(F)(F)F)cn1)=N\OC(=O)c1ncc(C(F)(F)F)cc1Cl | -24 | 0 | 2 | 0 | 1 | 28
O=S(=O)(NCc1ccccc1)c1cc(Br)c(Br)s1 | -26 | -1 | 10 | 0 | 74* | 0
CCCCCCCCCCCC(=O)ON1C(=O)CCC1=O | 73 | -5 | 50* | -1 | 5 | -5
Cc1nc2c(Cl)c(Cl)c(Cl)c(N3CCOCC3)c2[nH]1 | 16 | 1 | -20 | 0 | 10 | 46
CC(=O)OCc1cc(/C=N/N(C(C)=O)c2ccccc2)nn1-c1ccccc1 | -67 | 2 | 11 | 0 | 1 | 6
Cc1nn(C(=O)Nc2ccccc2)c(C)c1Oc1ccc(Cl)cc1 | -71 | -3 | -5 | 1 | -19 | 22
O=C1CC(Sc2ccc(Cl)cc2)C(=O)N1Cc1cccnc1 (centres undefined) | -35 | 1 | -19 | -1 | -2 | 5
Cn1c(Sc2ncnc(Sc3nnc(C(F)(F)F)n3C)c2[N+](=O)[O-])nnc1C(F)(F)F | 37 | 101* | -3 | 0 | 6 | -5
Cc1ncc(CSc2nc3ccc(C(F)(F)F)cc3[nH]2)c(CO)c1O | 4 | 88* | 1 | 0 | 6 | 2
CSc1nc2c(c(-c3cccs3)c1C#N)CCCC2 | 11 | -7 | 12 | 0 | 8 | 13
CCOc1ccc(NC(=O)c2cc(C)n(C)n2)cc1 | -22 | 2 | 5 | 0 | -3 | 126*
O=C(NCC1CC1)c1ccccc1NS(=O)(=O)c1cccc2nonc12 | 15 | -6 | -2 | x | 5 | 10
CC(C)(C)C(=O)Oc1ccc(-c2csnn2)cc1 | 11 | -66 | 12 | 0 | 4 | 11
O=Cc1c(O)c2ccccc2c2ccccc12 | -107 | -5 | 72* | 0 | 31* | 14
CCOC(=O)Cc1c(C)[nH]n(-c2ccccc2)c1=O | 44 | 2 | 24 | 0 | 0 | -4
COc1ccc(NC(=S)NC(C)(C)C)c([N+](=O)[O-])c1 | -49 | 11 | -11 | -1 | 0 | 90*
Oc1ccccc1N=CC=Nc1ccccc1O | 96* | 17 | 30 | 0 | 8 | 5
O=C(Oc1cccc2[nH]ccc12)c1ccc(C(F)(F)F)cc1 | 80* | 0 | 20 | -1 | 3 | -7
N/C(=N\OC(=O)c1cccc(C(F)(F)F)n1)c1cccc(C(F)(F)F)c1 | -8 | -2 | 5 | 0 | 1 | 91*
Nc1ccccc1Sc1ccc(-c2cnc3ccccc3n2)cc1[N+](=O)[O-] | 9 | 98* | 15 | 0 | 4 | 9
O=C(Sc1ccc(Cl)cc1)c1csc(-c2cccnc2)n1 | -58 | 1 | 1 | -1 | -1 | 0
CSc1sc(C2=NNC(O)(C(F)(F)F)C2)c2c1C(=O)CCC2(C)C (centres undefined) | 32 | -6 | 12 | -2 | 36* | -16
Cc1oc(-c2ccccc2)cc1C(=O)N1CCN(c2ncc(C(F)(F)F)cc2Cl)CC1 | 23 | -6 | 6 | 2.3* | -2 | -2
